# Values joined by “and” are separate entries in the source; they are usually repeats but may differ in a detail not shown here. Equal values may be shown once. Records with an inconclusive call do not appear. Active and inactive are the calls of the source. Calls follow the shape of the dose curve; as a rule, active = well fitted curve in the direction sought with a large enough effect; inconclusive = small, poorly fitted or top-dose-only effect, or another doubt; inactive = no such curve, though single readings can be large or run the other way. Where a SMILES comes first, the peptide text is derived from it. Bridges are numbered along the chain shown (N, C = ends). [ ]: non-standard residue; d: D form. The star is where a group is joined. ξ: configuration not given here. d(aThr) = C[C@@H](O)[C@@H](N)C(=O)O; ξThr(3R) = C[C@@H](O)C(N)C(=O)O; X3 = CC[C@@H](C)CCCCC(=O)*; dDab = NCC[C@@H](N)C(=O)O
# Assay: qHTS Assay for Identifying Gametocytocidal Compounds (AID 743244);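 as to max response: actives lower the fluorescent signal which means gametocytes are killed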
# Details: P. falciparum 3D7 stage III-V gametocytes, alamarBlue, 72 h; max response: hits give low values
# From the text: Malaria cases and deaths have dropped 50% in 29 countries since 2000 due to the combined effects of long-lasting insecticidal bednets, indoor residual spraying, and artemisinin-based combination therapies (ACTs). This success has raised hopes for malaria eradication and consequently stimulated interest in developing new reagents that block gametocyte transmission such as novel and safe gametocytocidal drugs. However, previous drug development efforts have focused primarily on the asexual parasites that cause symptoms, but not malaria transmission. Consequently, patients can remain infectious for weeks after the clearance of asexual parasites and clinical symptoms. To be transmitted from person to person via a mosquito, the parasites must switch from asexual to sexual development and produce male and female gametocytes. Malaria gametocytes consist of five stages (I, II, III, IV and V). The late stage gametocytes (III, IV and V) are difficult to be cultured in vitro and the long lifespan of mature gametocytes allows them being transmitted from host to mosquitoes unless they are completely eliminated by gametocytocidal agents. To identify gametocytocidal compounds which are capable of killing late stage P. falciparum gametocytes, a high throughput gametocyte viability assay was employed. This assay uses oxidoreduction indicator, alamarBlue, as a general measure of metabolic activity of gametocytes. Within live cells, the nonfluorescent resazurin is reduced to resorufin, a bright red fluorescence dye. Fluorescence decreases upon treatment of gametocytocidal compounds. P. falciparum gametocyte (3D7 strain) was used in this study.
# The 1536-well gametocycidal viability assay was based on the previous method of Tanaka et al. Stage III-V gametocytes were tested against three compound libraries, including 4265 compounds from NCGC pharmaceutical collection, 400 from Malaria Box library, and 550 from an internal collection of kinase inhibitors. Briefly, 2.5 ul/well incomplete medium was dispensed into each well of 1,536-well plates using the Multidrop Combi followed by 23 nl compound transferring using the NX-TR Pintool (WAKO Scientific Solutions, San Diego, CA). Then, 2.5 ul/well of gametocytes was dispensed with a seeding density of 20,000 cells/well using the Multidrop Combi. The assay plates were incubated for 72 h at 37C with 5% CO2. After addition of 5 ul/well of 2X AlamarBlue dye (Life Technologies, cat. no. DAL1100), the plates were incubated for 24 h at 37C with 5% CO2 and then were read in a fluorescence detection mode (Ex = 525 nm, Em = 598 nm) on a ViewLux plate reader (PerkinElmer).
# % is scaled to controls: 0 for no effect and ±100 for the full control effect; potency is read from the fitted curve at half-maximal effect.
SMILES,max response,Potency
CCOc1ccc(NC(=S)Nc2ccc(OCC)cc2)cc1,1.34% (inactive),–
CN1CCN(C(c2ccccc2)c2ccc(Cl)cc2)CC1 (stereo not given),1.98% (inactive),–
COC(=O)[C@H]1[C@H]2C[C@@H]3c4[nH]c5cc(OC)ccc5c4CCN3C[C@H]2C[C@H](OC)[C@@H]1OC,15% (inactive),–
CC(C)N1CCN(c2ccc(OC[C@H]3CO[C@](Cn4cncn4)(c4ccc(Cl)cc4Cl)O3)cc2)CC1,3.43% (inactive),–
OB(O)O,7.6% (inactive),–
CC(C)C[C@H](NC(=O)[C@@H](COC(C)(C)C)NC(=O)[C@H](Cc1ccc(O)cc1)NC(=O)[C@H](CO)NC(=O)[C@H](Cc1c[nH]c2ccccc12)NC(=O)[C@H](Cc1cnc[nH]1)NC(=O)[C@@H]1CCC(=O)N1)C(=O)N[C@@H](CCCN=C(N)N)C(=O)N1CCC[C@H]1C(=O)NNC(N)=O,16.2% (inactive) and -4.65% (inactive),–
C[Si](C)(C)O[Si](C)(C)C,4.27% (inactive),–
Cc1cc(-c2ccc(N=Nc3ccc4c(S(=O)(=O)O)cc(S(=O)(=O)O)c(N)c4c3O)c(C)c2)ccc1N=Nc1ccc2c(S(=O)(=O)O)cc(S(=O)(=O)O)c(N)c2c1O,18.4% (inactive) and 0.953% (inactive),–
Oc1cc(O)cc(O)c1,16.3% (inactive),–
O=[N+]([O-])O[C@@H]1CO[C@H]2[C@@H]1OC[C@@H]2O,5.11% (inactive),–
OC[C@H]1O[C@@H](O[C@H]2[C@H](O)[C@@H](O)[C@H](O)O[C@@H]2CO)[C@H](O)[C@@H](O)[C@@H]1O,2.58% (inactive),–
CC(C)Cc1ccc([C@@H](C)C(=O)NS(C)(=O)=O)cc1,17.9% (inactive),–
CCN(CC)CCCC(C)Nc1cc(/C=C/c2ccccc2Cl)nc2cc(Cl)ccc12 (stereo not given),–,11.2 µM (active)
O[C@@H]([C@H](O)[C@H](O)CBr)[C@H](O)CBr,-5.26% (inactive),–
COc1ccc2cc([C@H](C)CO)ccc2c1,13.6% (inactive),–
NC(N)=O,2.55% (inactive),–
CCN1C(=O)NC(c2ccccc2)C1=O (stereo not given),13.2% (inactive),–
CC12CCC(C1)C(C)(C)C2=O (stereo not given),-0.872% (inactive),–
NC(N)=NCC1COC2(CCCCC2)O1 (stereo not given),9.74% (inactive),–
O=C1NCCN1c1ncc([N+](=O)[O-])s1,-6.09% (inactive),–

SMILES,max response,Potency
CO/N=C(\C(=O)N[C@@H]1C(=O)N2C(C(=O)[O-])=C(C[n+]3ccc(N)n3CCO)CS[C@H]12)c1csc(N)n1,-6.21% (inactive),–
CS(=O)(=O)OCC(O)C(O)COS(C)(=O)=O (stereo not given),-2.1% (inactive),–
Cc1cc2nc3c(=O)[nH]c(=O)nc-3n(C[C@H](O)[C@H](O)[C@H](O)COP(=O)(O)OP(=O)(O)OC[C@H]3O[C@@H](n4cnc5c(N)ncnc54)[C@H](O)[C@@H]3O)c2cc1C,-3.17% (inactive),–
CCCCCCCCCc1ccc(OCCOCCO)cc1,-0.96% (inactive),–
CO/N=C(\C(=O)N[C@@H]1C(=O)N2C(C(=O)O)=C(C[N+]3(C)CCCC3)CS[C@H]12)c1csc(N)n1,15.9% (inactive),–
CCC(C(=O)NC(N)=O)c1ccccc1 (stereo not given),7.61% (inactive),–
OCC(O)CO,9.54% (inactive),–
CC[C@@H](C)CCCCC(=O)N[C@H](CCN)C(=O)N[C@@H](C(=O)N[C@H](CCN)C(=O)N[C@@H]1CCNC(=O)C([C@@H](C)O)NC(=O)[C@@H](CCN)NC(=O)[C@@H](CCN)NC(=O)[C@@H](CC(C)C)NC(=O)[C@@H](Cc2ccccc2)NC(=O)[C@@H](CCN)NC1=O)[C@@H](C)O (stereo partly drawn) (X3-[dDab][d(aThr)][dDab][dDab][dDab][dF][dL][dDab][dDab][ξThr(3R)]; lactam 4-C),13.9% (inactive),–
C=C(C)C1CC=C(C)CC1 (stereo not given),0.817% (inactive),–
CNC(=O)OCc1cccc(COC(=O)NC)n1,8.67% (inactive),–
O=C(OC[C@H]1O[C@](O)(COC(=O)c2cccnc2)[C@@H](OC(=O)c2cccnc2)[C@@H]1OC(=O)c1cccnc1)c1cccnc1,-9.26% (inactive),–
CC1=CC(=O)NS(=O)(=O)O1,-2.22% (inactive),–
C/C(=C\C(=O)OCCCCCCCCC(=O)O)C[C@@H]1OC[C@H](C[C@@H]2O[C@H]2[C@@H](C)[C@H](C)O)[C@@H](O)[C@H]1O,-6.76% (inactive),–
NCC[C@H](O)C(=O)N[C@@H]1C[C@H](N)[C@@H](O[C@H]2O[C@H](CN)[C@@H](O)[C@H](O)[C@H]2O)[C@H](O)[C@H]1O[C@H]1O[C@H](CO)[C@@H](O)[C@H](N)[C@H]1O,-2.69% (inactive),–
Cc1cccc(C)c1NC(=O)C1CCCCN1C (stereo not given),-1.88% (inactive),–
COc1cc2c(cc1OC)[C@@H](c1ccccc1)CN(C)CC2,-3.71% (inactive),–
CCCCC(CC)CCC(CC(C)C)OS(=O)(=O)O (stereo not given),17.4% (inactive) and 3.69% (inactive),–
O=C(O)COc1ccc(CCNS(=O)(=O)c2ccccc2)s1,-5.07% (inactive),–
CO[C@H]1C[C@@H]2CC[C@@H](C)[C@@](O)(O2)C(=O)C(=O)N2CCCC[C@H]2C(=O)O[C@H]([C@H](C)C[C@@H]2CC[C@@H](OC(=O)C(C)(CO)CO)[C@H](OC)C2)CC(=O)[C@H](C)/C=C(\C)[C@@H](O)[C@@H](OC)C(=O)[C@H](C)C[C@H](C)/C=C/C=C/C=C/1C,-3.38% (inactive),–
Cc1cccc(C)c1Nc1ncccc1C(=O)O,11.3% (inactive),–

# From PubChem BioAssay (NCATS)
